Measurements taken from PubChem BioAssay (Tox21).
Where “and” joins values, the source holds several entries; their conditions need not be identical. Equal values may be shown once. Calls of active or inactive are those of the source. A call without a number means that no potency is given here. Calls come from the whole dose curve; as a rule, active = well fitted curve in the direction sought with a large enough effect in the signal ratio in the repeat runs (not every such curve was filed as active); inconclusive = weak or mixed curves, or effect the other way; inactive = no such curve, though single readings can be large or run the other way; the % refers to the signal ratio.

Biological target: Estrogen receptor (Homo sapiens) (UniProt P03372)
Assay: qHTS assay to identify small molecule antagonists of the estrogen receptor alpha (ER-alpha) signaling pathway (AID 743069)
Details: HEK293 ER-alpha-UAS-bla, beta-lactamase ratio, antagonist mode; series mostly up to 69.4 µM
Procedure, shortened: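 Fluorescence intensity from a beta-lactamase FRET substrate served as the read-out. Cells: HEK293 with stably integrated ER-alpha-UAS-bla reporter. Agonist 17beta-estradiol was co-added with compounds; incubation 18 hr at 37C, substrate 2 hr at room temperature.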
Potency is the fitted concentration of half-maximal effect.

Chain of Estrogen receptor (Homo sapiens) (P03372 whole entry, looked up): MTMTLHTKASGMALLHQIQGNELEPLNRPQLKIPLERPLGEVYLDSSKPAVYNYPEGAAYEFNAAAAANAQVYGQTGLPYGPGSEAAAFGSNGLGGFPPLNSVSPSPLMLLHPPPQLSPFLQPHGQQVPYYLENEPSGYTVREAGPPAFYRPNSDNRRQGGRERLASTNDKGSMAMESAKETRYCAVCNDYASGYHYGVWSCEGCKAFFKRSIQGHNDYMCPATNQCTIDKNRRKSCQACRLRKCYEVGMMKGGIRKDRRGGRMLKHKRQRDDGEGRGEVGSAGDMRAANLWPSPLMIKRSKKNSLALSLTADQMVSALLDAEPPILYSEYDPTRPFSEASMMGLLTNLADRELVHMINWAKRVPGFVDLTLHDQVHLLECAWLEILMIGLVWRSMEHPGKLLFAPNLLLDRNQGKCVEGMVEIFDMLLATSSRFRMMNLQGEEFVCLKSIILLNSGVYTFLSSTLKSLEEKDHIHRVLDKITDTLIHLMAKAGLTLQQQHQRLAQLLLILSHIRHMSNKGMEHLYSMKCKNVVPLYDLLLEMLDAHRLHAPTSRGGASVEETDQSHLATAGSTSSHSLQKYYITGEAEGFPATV

SMILES	Potency
CN(C)c1nc(=O)n(C2CCCCC2)c(=O)n1C	inactive
Clc1ccc(C(Cl)(Cl)Cl)cc1	inactive
CCOP(=S)(OCC)SCn1c(=O)oc2cc(Cl)ccc21	inactive
COc1ccc(O)c(C(C)(C)C)c1	inactive
CC1=C(C(=O)Nc2ccccc2)SCCO1	inactive
CCCCOCCOC(C)=O	inactive
CNC(=O)Oc1cccc2c1OC(C)(C)C2	inactive
O=NN(c1ccccc1)c1ccccc1	inactive
O=C(O)CF	inactive
CCOP(=S)(OCC)SCSC(C)(C)C	inactive
CCOS(=O)(=O)OCC	inactive
ClC(Cl)=C(Cl)C(Cl)=C(Cl)Cl	inactive
CC1(C)Cc2cccc(O)c2O1	inactive
CC(C)COC(=O)c1ccccc1C(=O)OCC(C)C	inactive
N#Cc1cccnc1	inactive
ClC(Cl)(Cl)c1ccccc1	inactive
CCCCOCC1CO1 (configuration not stated)	inactive
CCCCCCCCCCCCCl	inactive
CCC1(c2ccc(N)cc2)CCC(=O)NC1=O (configuration not stated)	inactive

SMILES	Potency
C=C(C)C#N	inactive
Cc1cccc(N=Nc2ccc(N(C)C)cc2)c1	inactive
O=NN1CCOCC1	inactive
c1ccc2c(c1)Nc1ccccc1S2	inactive
CC[n+]1c(-c2ccccc2)c2cc(N)ccc2c2ccc(N)cc21	26.8 µM [inconclusive] (active) and 30.8 µM [inconclusive] (active)
COc1ccc(C=O)cc1OC	inactive
CC(C)Nc1nc(Cl)nc(NC(C)C)n1	inactive
O=[N+]([O-])/N=C1\NCCN1Cc1ccc(Cl)nc1	inactive
CCOC(=O)c1ccccc1N	inactive
CN(C)P(=O)(N(C)C)N(C)C	inactive
CCCCOC(=O)COC(=O)c1ccccc1C(=O)OCCCC	inactive
CC(C)=CC1C(C(=O)OCc2cccc(Oc3ccccc3)c2)C1(C)C (configuration not stated)	inactive
Clc1cccc(C(Cl)(Cl)Cl)n1	inactive
CSc1nc(NC(C)C)nc(NC(C)C)n1	inactive
CNC(=O)CSP(=S)(OC)OC	inactive
OC(c1ccc(Cl)cc1)(c1cncnc1)c1ccccc1Cl (configuration not stated)	54.9 µM [inconclusive] (active)
CCC/C=N/O	inactive
C[C@]12CCC(=O)C=C1CC[C@@H]1[C@@H]2CC[C@@]2(C)[C@H]1CC[C@]2(C)O	inactive
